In PubChem BioAssay (NCI):
Compounds without any hit were thinned out: in the full panel of roughly 83,000, 20% have a hit.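 Method: cells in 96-well plates; compound added at one concentration; 48 h incubation; percent growth measured; values under 10 scored active.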 A number with no mark means an inactive call. The source made the active and inactive calls.

These compounds were tested on A549/ATCC NSCLC (assay: NCI-60 one-dose screen, 48 h (100 = growth as untreated, 0 = no growth, -100 = all killed)). Settings: 10 µM unless noted.
Experimental: Growth inhibition of the A549/ATCC human Non-Small Cell Lung tumor cell line is measured as a screen for anti-cancer activity. Cells are grown in 96 well plates and exposed to the test compound for 48 hours. Compounds are tested at a single concentration, which is 10^-5 M for most compounds. The reported endpoint is percent growth (GI% or GIPRCNT), where numbers from 0 - 100% represent growth inhibition, and numbers from -100% - 0 represent cell death. For example, a value of 40 represents 60% growth inhibition. A value of 0 means no net growth occurred over the course of the experiment. A value of -40 indicates 40% of cells at the beginning of the experiment died by the end of the experiment. A value of -100 means all cells are dead at the end of the experiment.
NCI-60 Human Tumor Cell Lines Screen was performed using the standard one-dose NCI protocol, which is described in more detail at https://dtp.cancer.gov/discovery_development/nci-60/default.htm.
Compounds with GIPRCNT values below 10 were considered active. Activity score was based on GIPRCNT using the following formula: […]
Score is 0 for GIPRCNT values of 100 or above, 50 for GIPRCNT values of 0, and 100 for GIPRCNT values of -100.

SMILES	growth
COC(=O)N[C@H]1CCc2c(Br)c(OC)c(OC)c(OC)c2-c2ccc(SC)c(=O)cc21	18.3%
Nc1cc2nc3ccccc3nc2cc1N	80.1%
CC(=O)O[C@H](C[C@H](C(C)C)N(C)C(=O)[C@@H](NC(=O)[C@H]1CCCN1C)C(C)C)c1nc(C(=O)N[C@@H](Cc2ccccc2)C[C@H](C)C(=O)O)c(C)s1	13.3%
CC(=O)Nc1ccc(NC(=O)c2ccc([As](O)O)cc2)cc1	114%
C[C@@H]1C[C@@]2(C)[C@@H](CC[C@@H]3[C@@H]2CC[C@]2(C)C(=O)CC[C@@H]32)CC1=O	82.7%
C/C(=C\c1ccn(-c2ccc(N)cc2C(F)(F)F)n1)[C@@H]1C[C@@H]2O[C@]2(C)CCC[C@H](C)[C@H](O)[C@@H](C)C(=O)C(C)(C)[C@@H](O)CC(=O)O1	9.78% (active)
COC1CC2c3ccccc3C1C(C)=[N+]2C (stereo not given)	96%
COC(=O)C1CCC(NC(=O)c2csc([C@@H](C[C@H](C(C)C)N(C)C(=O)[C@@H](NC(=O)[C@H]3CCCCN3C)C(C)C)OC(C)=O)n2)CC1 (stereo not given in full)	15.9%
CC(=O)OC[C@]1(C)C=C2C(=O)[C@](C)(O)C3(CC3)C(C)=C2[C@H]1O	-21.4% (active)
CC(=O)OCC1O[C@@H]([S-])C(OC(C)=O)[C@H](OC(C)=O)[C@@H]1OC(C)=O.[Au+].c1ccc(CN2[CH-]N(Cc3ccccc3)C(c3ccccc3)=C2c2ccccc2)cc1	76.3%
COC1=CC(=O)O[C@@H](/C=C/c2ccc3c(c2)OCO3)C1	97%
O=c1[nH]c2ccc([N+](=O)[O-])cc2c(=O)o1	107%
CC1(C)C(C(=O)c2cn(CCCCF)c3ccccc23)C1(C)C	78.5%
COC(=O)[C@@H](C)C[C@H](Cc1ccccc1)NC(=O)c1csc([C@@H](C[C@H](C(C)C)N(C)C(=O)[C@H](C)NC(=O)[C@H]2CCCN2C)OC(C)=O)n1	83%
Nc1ccc2c(c1)oc1ccccc12	89%
CC(=O)OC[C@]1(C)C=C2C(=O)[C@](C)(O)C3(CC3)C(C)=C2[C@H]1OC(=O)N(C)CCN(C)C(=O)OC(C)(C)C	4.55% (active)
CCCCN1CCCC[C@@H]1C(=O)N[C@H](C(=O)N(C)[C@H](C[C@@H](OC(C)=O)c1nc(C(=O)NC2CCC(C(=O)OC)CC2)cs1)C(C)C)C(C)C (stereo not given in full)	24.2%
O=C1C(Cl)=C(N2CCOCC2)C(=O)c2ccccc21	101%
CCC1CN1CCCCN1CC1CC (stereo not given)	104%
O=[N+]([O-])c1c(Br)sc(Br)c1[N+](=O)[O-]	77.3%

SMILES	growth
COC(=O)CCC1=C(C)c2cc3[n-]c(cc4nc(cc5[n-]c(cc1n2)c(CCC(=O)OC)c5C)C=C4C)cc3C.[Cd+2]	56.1%
O=C(Nc1ccc(Cl)cc1)Nc1nccs1	38.6%
O=C(N/N=C/c1ccc(N(CCCl)CCCl)cc1)c1cccc2ccccc12	58.4%
C[n+]1c(/C=C/c2ccc(N(CCCl)CCCl)cc2)sc2ccccc21	40.2%
CCOC(=S)S[C@H]1C[C@@H]2[C@H](CC[C@]3(C)C(=O)CC[C@@H]23)[C@@]2(C)CCC(=O)C=C12	107%
C[CH2][Sn]([Cl])([Cl])[CH2]C.Oc1ccccc1C=NCCN=Cc1ccccc1O	96%
C=CCn1cc(C=C2C(=O)N(C)C(=O)N(C)C2=O)c2ccccc21	107%
O=C(CC1(O)C(=O)N(Cc2ccccc2)c2ccc(Cl)cc21)c1ccc(C(=O)NCC2CCC3(CC2)OOC2(CCCCC2)OO3)cc1 (stereo not given)	-55.8% (active)
COC(=O)[C@@H](C)C[C@H](Cc1ccccc1)NC(=O)c1nc([C@@H](C[C@H](C(C)C)N(C)C(=O)[C@@H](NC(=O)[C@H]2C[C@H](O)CCN2C)C(C)C)OC(C)=O)sc1C(C)C	10.7%
Fc1ccc2c(c1)c(-c1nc(-c3c[nH]c4ncccc34)cs1)cn2CCN1CCOCC1	52.1%
O=C1NC(=O)C(=Cc2ccc(OCCCCC3CCCCC3)c(Cl)c2)C(=O)N1	92.6%
COc1ccc2nc(NC(=O)COc3cc(/C=C\c4cc(OC)c(OC)c(OC)c4)ccc3OC)sc2c1	25.7%
C[C@@H]1O[C@@H](O[C@H]2C[C@@H](O)[C@]3(CO)C4C(CC[C@]3(O)C2)[C@@]2(O)CC[C@H](C3=CC(=O)OC3)[C@@]2(C)C[C@H]4O)[C@H](O)[C@H](O)[C@H]1O (stereo not given in full)	-91.4% (active)
C=C1C(=O)O[C@H]2[C@H]1CC/C(COC(=O)C(=O)c1cn(Cc3ccccc3)c3ccccc13)=C\CC[C@@]1(C)O[C@@H]21	-42.7% (active)
COC(=O)[C@@H](C)C[C@H](Cc1ccccc1)NC(=O)c1nc([C@@H](C[C@H](C(C)C)N(C)C(=O)[C@@H](NC(=O)[C@H]2CCCCN2C)C(C)C)OC(C)=O)sc1C(C)C	2.6% (active)
O=C(c1cccc(O)c1O)c1cn(Cc2ccc(F)cc2)c2cccc(O)c12	30.5%
COc1cc2c(cc1OCCCn1c(-c3ccccn3)nc3ccccc31)N=C[C@@H]1CCCN1C2=O	20%
O=C(CC1(O)C(=O)Nc2ccccc21)c1ccc(C(=O)NCC2CCC3(CC2)OOC2(CCCCC2)OO3)cc1 (stereo not given)	57.9%
O=C(NCCN1CC1)C(=O)NCCN1CC1	75.3%
c1ccc(COc2ccc3[nH]cc(CCN(Cc4ccccc4)Cc4ccccc4)c3c2)cc1	85.2%
